In PubChem BioAssay (Tox21):
A number with no mark means an inactive call. Results filed as inconclusive are left out. Where a call stands in place of a potency, no number is given. Active and inactive are the calls of the source. Unless noted, the call rests on the fitted dose curve; in most records, active means well fitted curve in the direction sought with a large enough effect in the repeat runs; inconclusive means weak or mixed curves; inactive means flat fitted curve, though single readings scatter.

Assays:
[1] = qHTS assay to test for compound auto fluorescence at 535 nm (green) in HEK293 cells (AID 720680)
[2] = qHTS assay to test for compound auto fluorescence at 460 nm (blue) in HEK293 cell free culture (AID 720681)
Outline: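 Compounds were added to cell-free DMEM with 10% FBS and fluorescence read directly. The blue channel used 405 nm excitation and 460 nm emission, with triamterene as the reference fluorophore.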

[3] = qHTS assay to test for compound auto fluorescence at 535 nm (green) in HEK293 cell free culture (AID 720682)
Outline: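 DMEM + 10% FBS, cell-free; cpd or DMSO pinned in; Ex485/Em535 read; output as fluorescein-equivalent signal.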

[4] = qHTS assay to test for compound auto fluorescence at 590 nm (red) in HEK293 cell free culture (AID 720683)
Outline: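 Cell-free wells of DMEM with 10% FBS received compound, and intrinsic fluorescence was read at excitation/emission 540/590 nm. Values expressed as equivalence to Rose Bengal sodium.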

[5] = qHTS assay to test for compound auto fluorescence at 590 nm (red) in HepG2 cell free culture (AID 720684)
Outline: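 Auto fluorescence equivalency versus Rose Bengal sodium, red channel Ex/Em 540/590 nm; compounds in cell-free MEM/10% FBS; DMSO vehicle control.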

[6] = qHTS assay to test for compound auto fluorescence at 460 nm (blue) in HepG2 cell free culture (AID 720685)
Outline: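 Cell-free plates of MEM plus 10% FBS received 23 nL compound or DMSO vehicle; blue-channel (405/460 nm) intensity scored against triamterene as reference fluorophore.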

[7] = qHTS assay to test for compound auto fluorescence at 535 nm (green) in HepG2 cell free culture (AID 720686)
[8] = qHTS assay to test for compound auto fluorescence at 460 nm (blue) in HepG2 cells (AID 720687)
Outline: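 HepG2 cells in MEM with 10% FBS, attached overnight at 37 C, were exposed to compound or DMSO for 1 hr at 37 C, 5% CO2. Blue fluorescence was read at 405/460 nm, with triamterene as reference fluorophore.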

[9] = target: Glucocorticoid receptor (Homo sapiens) (UniProt P04150); assay: qHTS assay to identify small molecule agonists of the glucocorticoid receptor (GR) signaling pathway (AID 720691; active means well fitted activation curve with a large enough effect in the signal ratio in the repeat runs, not every such curve was filed as active; the % refers to the signal ratio); details: GR-bla HeLa, beta-lactamase reporter ratio, 18 h; activation: at 62.4 µM (top of the series) unless noted
Sequence of Glucocorticoid receptor (Homo sapiens) (P04150 whole entry, looked up): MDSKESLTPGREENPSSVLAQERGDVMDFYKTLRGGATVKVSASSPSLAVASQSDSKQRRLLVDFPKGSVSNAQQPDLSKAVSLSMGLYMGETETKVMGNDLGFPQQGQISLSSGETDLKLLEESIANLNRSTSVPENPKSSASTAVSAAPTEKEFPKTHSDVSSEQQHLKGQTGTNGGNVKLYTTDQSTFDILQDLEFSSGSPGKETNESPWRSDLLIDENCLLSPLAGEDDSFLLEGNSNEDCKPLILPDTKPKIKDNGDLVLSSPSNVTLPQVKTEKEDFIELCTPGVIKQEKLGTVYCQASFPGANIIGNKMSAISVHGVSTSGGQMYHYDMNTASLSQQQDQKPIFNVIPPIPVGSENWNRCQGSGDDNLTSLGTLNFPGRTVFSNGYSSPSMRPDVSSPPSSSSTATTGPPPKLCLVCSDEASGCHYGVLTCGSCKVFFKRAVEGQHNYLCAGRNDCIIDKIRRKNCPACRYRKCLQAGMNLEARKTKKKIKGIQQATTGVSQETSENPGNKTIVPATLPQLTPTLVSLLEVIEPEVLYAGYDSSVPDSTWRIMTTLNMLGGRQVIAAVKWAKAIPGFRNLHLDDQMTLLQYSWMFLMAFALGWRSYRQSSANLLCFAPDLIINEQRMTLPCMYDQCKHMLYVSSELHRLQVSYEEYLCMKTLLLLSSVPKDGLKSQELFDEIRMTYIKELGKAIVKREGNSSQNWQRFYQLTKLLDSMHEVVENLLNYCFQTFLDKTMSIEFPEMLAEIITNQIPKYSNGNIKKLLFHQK
Outline: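 Agonist-mode qHTS in HeLa cells stably expressing a glucocorticoid-response-element beta-lactamase reporter. Fluorescence intensity read with FRET substrate (2 h, room temperature) after 18 h compound treatment at 37 C.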

[10] = target: Glucocorticoid receptor (Homo sapiens) (UniProt P04150); assay: qHTS assay to identify small molecule antagonists of the glucocorticoid receptor (GR) signaling pathway (AID 720692; active means well fitted inhibition curve with a large enough effect in the signal ratio in the repeat runs, not every such curve was filed as active; the % refers to the signal ratio; further: potency means the concentration at half of the fitted maximal effect)
Outline: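 Inhibition of dexamethasone-driven (5 nM final) beta-lactamase expression was measured in GRE-reporter HeLa cells over 18 h at 37C. Fluorescence was read after 2 h with the B/G FRET substrate at room temperature.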

CCNc1cc(O)ccc1C
outcome [1]: inactive | outcome [2]: inactive | outcome [3]: inactive | Potency [4]: inactive | Potency [5]: inactive | outcome [6]: inactive | Potency [7]: inactive | outcome [8]: inactive

Cc1ccccc1S(=O)(=O)O
outcome [1]: inactive | outcome [2]: inactive | outcome [3]: inactive | Potency [4]: inactive | Potency [5]: inactive | outcome [6]: inactive | Potency [7]: inactive | outcome [8]: inactive

CC(CC=O)c1ccccc1 (stereo unspecified)
outcome [1]: inactive | outcome [2]: inactive | outcome [3]: inactive | Potency [4]: inactive | Potency [5]: inactive | outcome [6]: inactive | Potency [7]: inactive | outcome [8]: inactive

CCC(CC)Nc1ccc(C)c(C)c1
outcome [1]: inactive | outcome [2]: inactive | outcome [3]: inactive | Potency [4]: inactive | Potency [5]: inactive | outcome [6]: inactive | Potency [7]: inactive | outcome [8]: inactive

CC(C)(C)Cl
outcome [1]: inactive | outcome [2]: inactive | outcome [3]: inactive | Potency [4]: inactive | Potency [5]: inactive | outcome [6]: inactive | Potency [7]: inactive | outcome [8]: inactive

CC1CCC(=O)C1=O (stereo unspecified)
outcome [1]: inactive | outcome [2]: inactive | outcome [3]: inactive | Potency [4]: inactive | Potency [5]: inactive | outcome [6]: inactive | Potency [7]: inactive | outcome [8]: inactive | Potency [9]: inactive

O=C(CS)Nc1ccccc1
outcome [1]: inactive | outcome [2]: inactive | outcome [3]: inactive | Potency [4]: inactive | Potency [5]: inactive | outcome [6]: inactive | Potency [7]: inactive | outcome [8]: inactive

CN1CCN(C(c2ccccc2)c2ccccc2)CC1
fluorescence, % of fluorescein [1]: 0.0022% [at 18.6 µM] | fluorescence, % of fluorescent control [2]: -0.0336% [at 18.6 µM] | activity change [3]: 0.0291% [at 18.6 µM] | fluorescence, % of fluorescent control [4]: 0.0321% [at 18.6 µM] | fluorescence, % of Rose Bengal [5]: -0.0854% [at 18.6 µM] | fluorescence, % of fluorescent control [6]: -0.0233% [at 18.6 µM] | fluorescence, % of fluorescein control [7]: 0.0024% [at 18.6 µM] | fluorescence, % of fluorescent control [8]: 0.0094% [at 18.6 µM] | Potency [9]: inactive

Cc1ccc(N=Nc2c(O)c(C(=O)O)cc3ccccc23)c(S(=O)(=O)O)c1
outcome [1]: inactive | outcome [2]: inactive | outcome [3]: inactive | Potency [4]: inactive | Potency [5]: inactive | outcome [6]: inactive | Potency [7]: inactive | outcome [8]: inactive

CC1=CC=C(C(C)C)CC1
outcome [1]: inactive | outcome [2]: inactive | outcome [3]: inactive | Potency [4]: inactive | Potency [5]: inactive | outcome [6]: inactive | Potency [7]: inactive | outcome [8]: inactive

CC(C)O.CC(C)O.CCOC(=O)/C=C(\C)O.CCOC(=O)/C=C(\C)O.[Ti]
outcome [1]: inactive | outcome [2]: inactive | outcome [3]: inactive | Potency [4]: inactive | Potency [5]: inactive | outcome [6]: inactive | Potency [7]: inactive | outcome [8]: inactive

O=C(O)c1nc(Cl)c(Cl)c(Cl)c1Cl
outcome [1]: inactive | outcome [2]: inactive | outcome [3]: inactive | Potency [4]: inactive | Potency [5]: inactive | outcome [6]: inactive | Potency [7]: inactive | outcome [8]: inactive | Potency [9]: inactive

CCN(CC)CCOC(=O)C(Cc1cccc2ccccc12)CC1CCCO1 (stereo unspecified)
fluorescence, % of fluorescein [1]: 0.0124% [at 18.6 µM] | fluorescence, % of fluorescent control [2]: 0.0375% [at 18.6 µM] | activity change [3]: -0.0273% [at 18.6 µM] | fluorescence, % of fluorescent control [4]: 0.0006% [at 18.6 µM] | fluorescence, % of Rose Bengal [5]: 0.633% [at 18.6 µM] | fluorescence, % of fluorescent control [6]: -0.0194% [at 18.6 µM] | fluorescence, % of fluorescein control [7]: 0.0151% [at 18.6 µM] | fluorescence, % of fluorescent control [8]: -0.147% [at 18.6 µM]

c1ccc(-c2ccccn2)nc1
outcome [1]: inactive | outcome [2]: inactive | outcome [3]: inactive | Potency [4]: inactive | Potency [5]: inactive | outcome [6]: inactive | Potency [7]: inactive | outcome [8]: inactive | Potency [9]: inactive

CCN(CC)CCNC(=O)c1cc(Br)c(N)cc1OC
outcome [1]: inactive | outcome [2]: inactive | outcome [3]: inactive | Potency [4]: inactive | Potency [5]: inactive | outcome [6]: inactive | Potency [7]: inactive | outcome [8]: inactive

CN1CCC(=C2c3ccccc3Sc3ccccc32)CC1
outcome [1]: inactive | outcome [2]: inactive | outcome [3]: inactive | Potency [4]: inactive | Potency [5]: inactive | outcome [6]: inactive | Potency [7]: inactive | outcome [8]: inactive | Potency [9]: inactive

CNCCCCOc1ccccc1Cc1ccccc1
outcome [1]: inactive | outcome [2]: inactive | outcome [3]: inactive | Potency [4]: inactive | Potency [5]: inactive | outcome [6]: inactive | Potency [7]: inactive | outcome [8]: inactive | Potency [9]: inactive

C[C@H](CCC(=O)O)[C@H]1CC[C@H]2[C@@H]3CC[C@@H]4C[C@H](O)CC[C@]4(C)[C@H]3C[C@H](O)[C@]12C
outcome [1]: inactive | outcome [2]: inactive | outcome [3]: inactive | Potency [4]: inactive | Potency [5]: inactive | outcome [6]: inactive | Potency [7]: inactive | outcome [8]: inactive | Potency [9]: inactive | Potency [10]: 49.1 µM (active)

CC(=O)NO
outcome [1]: inactive | outcome [2]: inactive | outcome [3]: inactive | Potency [4]: inactive | outcome [6]: inactive | Potency [7]: inactive | outcome [8]: inactive | Potency [9]: inactive | Potency [10]: inactive

CCc1c(C(=O)NN2CCCCC2)nn(-c2ccc(Cl)cc2Cl)c1-c1ccc(Br)cc1
outcome [1]: inactive | outcome [2]: inactive | outcome [3]: inactive | Potency [4]: inactive | outcome [6]: inactive | Potency [7]: inactive | outcome [8]: inactive

C[C@@H]1C[C@H]2O[C@@]3(O[C@@H]2C(C)(C)O)[C@H](O)[C@@]2(C)[C@@H]4CC[C@H]5C(C)(C)[C@@H](O[C@@H]6OC[C@@H](O)[C@H](O)[C@H]6O)CC[C@@]56C[C@@]46CC[C@]2(C)[C@@H]13
outcome [1]: inactive | outcome [2]: inactive | outcome [3]: inactive | Potency [4]: inactive | outcome [6]: inactive | Potency [7]: inactive | outcome [8]: inactive | Potency [9]: inactive
